# D1 PAM = potentiators of human D1 dopamine receptor; P21728; 360,000 compounds, 0.036% hits; HEK293 TREx D1 cells, calcium flux, dopamine EC20 potentiation; potentiation, % at 10 µM; in the data active means potentiation above about 30%; further: 0% is about no effect
# D1 antagonist = human D1 dopamine receptor antagonism; AID 504652; HEK293 TREx D1 cells, calcium flux, dopamine EC80; hits give low values; 360,000 compounds, 3.2% hits; activity change, negative = inhibition, % at 10 µM; in the data active means activity change below about -30%; further: on the % scale 0 is the no-effect control and ±100 the full control effect
#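 Cells carrying a force-coupled, tetracycline-inducible human D1 receptor report calcium flux. Each well gets a 10 s baseline, compound with 180 s monitoring, then an EC80 dopamine stimulus with a second 180 s kinetic read.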
# D1 agonist = activates the human D1 dopamine receptor | P21728 | HEK293 T-REx D1 cells, calcium flux, agonist mode | activation, % at 2 µM | 360,000 compounds, 1% hits; in the data active means activation above about 30%; further: 0% is about no effect
#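 Tetracycline-induced HEK293 TREx D1 cells, force-coupled to calcium signalling, were dye-loaded with a no-wash calcium kit. Compound was pin-added after a 10 s baseline. Fluorescence was read kinetically at 1 cycle/s for 180 s, with calcium rises flagged as agonism.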
# D3 ag = activates the human D3 dopamine receptor; max activation, %; AID 652048; 410,000 compounds, 0.58% hits; D3R DiscoveRx beta-arrestin cells, luminescence, 90 min; P35462; in the data active means max activation above about 30%; further: 0% is about no effect
# Target sequence (P35462 whole entry, looked up): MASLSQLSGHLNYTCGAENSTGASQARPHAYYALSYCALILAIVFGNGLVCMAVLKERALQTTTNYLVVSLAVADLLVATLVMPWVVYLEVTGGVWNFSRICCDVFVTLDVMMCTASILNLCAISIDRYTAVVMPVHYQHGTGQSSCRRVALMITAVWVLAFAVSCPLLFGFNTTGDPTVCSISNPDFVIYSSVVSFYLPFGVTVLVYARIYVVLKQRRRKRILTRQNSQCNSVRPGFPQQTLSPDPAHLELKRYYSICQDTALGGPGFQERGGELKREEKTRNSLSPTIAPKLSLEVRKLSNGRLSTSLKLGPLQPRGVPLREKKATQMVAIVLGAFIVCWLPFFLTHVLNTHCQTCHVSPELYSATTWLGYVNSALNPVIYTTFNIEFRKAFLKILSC
#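 Cells at 1500/well, incubated overnight, then treated with pinned compounds (dopamine as control) for 90 min at 37 degrees C. DiscoveRx reagent added for 30 - 60 minutes at room temperature; luminescence read.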
# D3 antag = D3 dopamine receptor (human) antagonism; max response, negative = inhibition, %; P35462; D3R cells, DiscoveRx beta-arrestin luminescence, antagonist mode; hits give low values; 360,000 compounds, 2.5% hits; AID 652054; in the data active means max response below about -50%; inconclusive means no clear call, values can overlap the other calls; further: on the % scale 0 is the no-effect control and ±100 the full control effect
#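 Cells plated overnight at 1500 cells/well, then exposed to library compounds with dopamine controls for 90 minutes at 37 degrees C. DiscoveRx reagent added for 30–60 minutes at room temperature; luminescence read, quantitative HTS format.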
# The depositor's hits bear a star; ? = inconclusive; . = no result shown; ! = repeats disagree. Hits are enriched below; roughly 6% of the tested compounds scored in any of these assays.
SMILES,D1 PAM,D1 antagonist,D1 agonist,D3 ag,D3 antag
c1cc2c(cc1C1CCCCC1)c1c3n2CCCNC3CCC1 (stereo not drawn),18,-7,122*,5,3
O=C1NC2=C(C(=O)CCC2)C(c2ccccc2Cl)N1 (stereo not drawn),-3,1,1,5,-3
Cc1c(NC(=S)NC(=O)Cc2ccccc2)cccc1C(=O)O,-2,-9,1,0,21
CCOc1cc(C2C(C(=O)OC)=C(C)NC3=C2C(=O)c2ccccc23)cc(Br)c1OCC (stereo not drawn),0,-8,0,-28,.
COc1ccccc1CNC(=O)CCNS(=O)(=O)c1ccc2c(c1)oc(=O)n2C,-7,-36*!,1,1,13
COc1ccc(N2CCN(CCNC(=O)Nc3ccc(Cl)cc3)CC2)cc1,-2,-3,38*,-29,?
COc1ccc(NC(=O)CSc2c3c(nc4ccc(Cl)cc24)CCCC3)cc1Cl,-3,2,2,-3,.
CSc1ccc2c(c1)N(CCC1CCCCN1C)c1ccccc1S2 (stereo not drawn),-4,-87*,40*,-82,-89*
CC1CCCCC1N(C)C1CCN(C(=O)CNC(=O)/C=C/c2cccc(Cl)c2)CC1 (stereo not drawn),-2,-31*,14,0,-27
COc1ccc2sc(N(Cc3cccnc3)C(=O)CCc3ccccc3)nc2c1,-2,.,34*,-1,.
COc1ccc(NC(=O)c2cc(-c3cccnc3)nc3c(C)c(C)ccc23)c(OC)c1,1,4,1,48*,22
CC(CCc1ccccc1)N1CCN(Cc2ccccc2)CC1 (stereo not drawn),-7,8,1,-12,-87*
CCN(CC)c1ccc(NC(=O)CN2CCN(c3ccc(F)cc3)CC2)cc1,1,-17,0,0,-25
Cc1ccc(-n2nc(C(C)(C)C)cc2NC(=O)Nc2ccc(OCCN3CCOCC3)c3ccccc23)cc1,.,.,.,-15,.
COc1cccc(NC(=O)CSc2nnc3c(n2)[nH]c2ccc(C)cc23)c1,5,-84*,3,-29,-15
C=C1[C@H]2O[C@H]2[C@@H](OC(C)=O)[C@@]2(C)[C@@H](OC(C)=O)C[C@@H](OC(C)=O)[C@@](C)(O)[C@@H]2[C@@H](OC(C)=O)[C@@]2(O)[C@@H](C)C(=O)O[C@H]2[C@H]1Cl,.,.,.,-1,1
Cc1ccc(-c2nc(NC(=O)CSc3nnc4scc(-c5ccccc5)n34)ns2)cc1,-9,7,4,1,-2
CCn1ccnc1CNCc1ccc(OCC(O)CN(C)Cc2ccccc2)cc1 (stereo not drawn),1,19,2,-6,-59*
Cc1ccc(OCC(=O)NNC(=O)C2CCN(c3ncnc4sc(C)c(C)c34)CC2)cc1,2,5,1,37*,20
CNC(=O)C[C@@H]1CC[C@@H]2[C@H](COC[C@H](O)CN2S(=O)(=O)c2ccccc2Cl)O1,.,.,.,-6,-2
NC(=O)[C@H](Cc1cc2ccccc2s1)NC(=O)[C@@H]1CC2(CC(c3cccc(NC(=O)[C@@H]4CCC(=O)N4)c3)=NO2)CN1C(=O)/C=C/c1c(F)cccc1Cl (stereo partly drawn),6,6,2,34*,9
O=C1C(Nc2ccccc2)=C(N2CCCCC2)C(=O)c2ccccc21,-8,8,0,-3,-60*
COc1ccc(CN2CCN(S(=O)(=O)c3ccccc3)CC2)c(OC)c1,-1,4,2,-19,-70*
CCCn1cc(CN2CCN(Cc3ccc(C)o3)C(CCO)C2)c(C)n1 (stereo not drawn),1,-36*,1,-6,4
OC(CNCc1cccs1)c1ccccc1 (stereo not drawn),-5,-41*,4,6,17
SMILES,D1 PAM,D1 antagonist,D1 agonist,D3 ag,D3 antag
Cc1c2cnn(-c3ccccc3)c(=O)c2c(C)n1CC(=O)NCc1ccccc1Br,7,10,0,5,.
O=C(N/N=C/c1ccc(OC(F)F)cc1OC(F)F)c1ccc(Br)cc1,-6,-15,11,-13,-88*
OCC1CSC(=S)N1Cc1ccccc1 (stereo not drawn),.,.,.,-9,9
O=C(NCCCN1CCCC1=O)c1cccc(S(=O)(=O)N2CCN(c3ccccc3)CC2)c1,-4,-44*,1,4,1
COc1ccc(-c2c(C)c3ccc(O)c(CN4CCCCC4)c3oc2=O)cc1OC,-1,0,0,-6,.
O=C(C(=O)N1CCC(Cc2ccccc2)CC1)c1cccs1,.,.,.,-7,-9
N[C@H](C(=O)O)[C@@H](O)c1ccc(O)c(O)c1,.,.,.,5,.
COC(=O)c1cc2oc3ccccc3c2n1Cc1c(C)cc(C)cc1C,-8,14,1,-2,.
Cc1ccc(NC(=O)CN2CCC(C(=O)c3ccc4c(c3)OCCO4)CC2)cc1,0,4,3,-4,-52*
O=C(Nc1ccncc1)c1cc(-c2ccccc2)nc2ccccc12,.,.,.,4,132
COc1ccc(CCNCc2cc(C)n(-c3ccc(OC)cc3)c2C)cc1,-8,-6,55*,-1,7
C#CC(CC)(CC)NC(=S)Nc1ccc(S(N)(=O)=O)cc1,-1,-43*,2,-8,-25
O=C(c1ccc2c(c1)N(Cc1ccccc1)C(=O)c1ccccc1S2(=O)=O)N1CCN(Cc2ccccc2)CC1,0,0,1,-7,.
COc1ccc(CN2CCC(CNC(=O)NC3CCCCC3)CC2)cc1,-3,27,2,2,-54*
CCn1c(=O)c(C(=O)NNC(=O)c2ccccc2)c(O)c2ccccc21,-3,-20,18,4,-17
O=C(NC1CCCCC1)N(Cc1nc2ccccc2c(=O)[nH]1)C1CCCCC1,9,-3,0,-4,-21
CC(=O)CSc1nsc(SCC(C)=O)c1C#N,-5,-7,0,-6,-69*
COc1ccc(NC(=O)Cc2c(C(=O)O)n(C)c3ccccc23)cc1OC,-5,18,2,0,-2
COC(=O)c1scc(-c2ccc(C)cc2)c1S(=O)(=O)Nc1ccc(OC(F)(F)F)cc1,-8,-31*,2,2,.
CCN1CCN(CCCNC(=O)Cn2nc(C)n3nc(-c4ccccc4)cc3c2=O)CC1,0,5,2,-1,-5
Cc1cccc(NC(=S)NNC(=O)c2csc(C(C)C)c2)c1,-5,0,0,-3,15
O=C(CSc1c2c(nc3ccccc13)CCC2)Nc1ccc(F)cc1F,-2,-36*,-1,-22,.
O=C(Nc1ccc2c(c1)N(C1CCCC1)C(=O)c1ccccc1S2)c1ccccc1,5,4,3,-6,.
Cc1ccccc1NC(=O)CSc1nc2c(c(=O)n(C)c(=O)n2C)n1Cc1ccccc1F,-2,-19,0,9,.
Cc1ccc(C)c(N2CCN(C(=O)C3CCCN(c4ncnc5c4nc4n5CCCCC4)C3)CC2)c1 (stereo not drawn),3,22,8,31*,59

# Assay outcomes from PubChem.
